# In PubChem BioAssay:
# Values joined by “and” are separate entries in the source; they are usually repeats but may differ in a detail not shown here. Equal values may be shown once. Results filed as inconclusive are left out. Active and inactive are the calls of the source.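 The calls were made as follows, unless noted: active = normalized viability below 100% at a tested concentration; inactive = the rest.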
# What was measured:
# [1] = growth inhibition of DIPG glioma cells, dose response, cell-based, SU-DIPG-XVII, MIPE5.0, CellTiter-Glo, qHTS (AID 1347060; cut-off not given, nearly all actives have AC50 up to about 26 µM;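 as to AC50: cells exposed to compound for 48 hours before viability readout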); conditions: SU-DIPG-XVII viability, CellTiter-Glo ATP luminescence
# [2] = growth inhibition of DIPG glioma cells, dose response, cell-based, SU-DIPG-IV, MIPE4.0, CellTiter-Glo, qHTS (AID 1347063; cut-off not given, nearly all actives have AC50 up to about 30 µM;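 also: compound exposure lasted 48 hours before the viability readout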); conditions: SU-DIPG-IV viability, CellTiter-Glo ATP luminescence
# [3] = growth inhibition of DIPG glioma cells, dose response, cell-based, SU-DIPG-XIII, MIPE5.0, CellTiter-Glo, qHTS (AID 1347064; cut-off not given, nearly all actives have AC50 up to about 23 µM;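 as to AC50: cells exposed to compound for 48 hours before the viability read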); conditions: SU-DIPG-XIII viability, CellTiter-Glo ATP luminescence
# [4] = viability loss in pontine glioma line – cell-based, SU-DIPG-XXV, MIPE5.0, CellTiter-Glo, qHTS, dose response (AID 1347065; cut-off not given, nearly all actives have AC50 up to about 26 µM;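 also: cells exposed to compound for 48 hours before ATP readout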); conditions: CellTiter-Glo ATP luminescence
# [5] = JHH-DIPG-1 glioma cell viability, MIPE5.0 library, CellTiter-Glo luminescence, qHTS (AID 1347067; cut-off not given, nearly all actives have AC50 up to about 26 µM;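 also: cells exposed to compound for 48 hours before readout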); conditions: JHH-DIPG-1 glioma viability, CellTiter-Glo ATP luminescence
# [6] = SU-DIPG-VI glioma cell viability, MIPE4.0 library, CellTiter-Glo luminescence, qHTS (AID 1347066; cut-off not given, nearly all actives have AC50 up to about 30 µM;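 also: cells exposed to compound for 48 hours before readout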); conditions: CellTiter-Glo ATP luminescence
# [7] = SU-DIPG-XXV glioma cell viability, MIPE5.0 library, qHTS (AID 1347068; cut-off not given, nearly all actives have IC50 up to about 30 µM;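 as to IC50: cells exposed to compound for 48 hours before viability readout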)
# [8] = sensitizers of A549 cells to miR-34 induction, primary screen, imaging, A549 dox-inducible miR-34, nuclei and caspase counts (AID 1347080;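 active = compounds whose cell count with miR-34 switched on is under 0.7 times the count with it off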); conditions: A549 miR-34 inducible, Hoechst nuclei count, 48 h
# [9] = modifiers of HSF1 nuclear foci, imaging, Selleck Cancer Library (AID 1347162; in the data active = plate-normalised HSF1 focus index below about 0.46); conditions: human cells, at 10 µM; SSMD: measured here: HSF1 foci SSMD mean; cell count: measured here: cell number; plate-normalised HSF1 focus index: stronger effect = lower value
# [10] = survival rescue of mitochondrial mutant cells in low glucose, primary screen, MELAS cybrids, Rieske KO mouse fibroblasts, CellTiter-Glo (AID 1508586;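 active = mean z-score across replicates of 1.96 or higher in either the MELAS or the Rieske mutant cell line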;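 also: z relative to plate mean and SD of compound and empty wells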)
# [11] = ovarian cancer cell viability with rucaparib, profiling panel, oncology-focused library, rucaparib conditional (AID 1508598); conditions: patient-derived ovarian cancer cells, CellTiter-Glo viability, 144 h, stronger effect = lower value
# [12] = stronger effect = lower value, cell number ratio, induced over uninduced
# [13] = measured here: relative caspase fold change +Dox/-Dox
# [14] = measured here: total cells with miR-34 induction, stronger effect = lower value
# [15] = measured here: total cells without miR-34 induction
# [16] = MELAS cybrid survival, CellTiter-Glo 48 h, stronger effect = higher value
# [17] = Rieske KO mouse fibroblast survival, CellTiter-Glo 72 h
# [18] = at 0.000305 µM, OCI-C5x cells, with rucaparib 10 µM, 100% = cells with rucaparib alone
# [19] = at 0.000305 µM, OCI-C5x cells, without rucaparib
# [20] = at 0.000305 µM, OCI-P5x cells, with rucaparib 20 µM, 100% = cells with rucaparib alone
# [21] = at 0.000305 µM, OCI-P5x cells, without rucaparib
# [22] = at 0.00122 µM, OCI-C5x cells, with rucaparib 10 µM, 100% = cells with rucaparib alone
# [23] = at 0.00122 µM, OCI-C5x cells, without rucaparib
# [24] = at 0.00122 µM, OCI-P5x cells, with rucaparib 20 µM, 100% = cells with rucaparib alone
# [25] = at 0.00122 µM, OCI-P5x cells, without rucaparib
# [26] = at 0.00488 µM, OCI-C5x cells, with rucaparib 10 µM, 100% = cells with rucaparib alone
# [27] = at 0.00488 µM, OCI-C5x cells, without rucaparib
# [28] = at 0.00488 µM, OCI-P5x cells, with rucaparib 20 µM, 100% = cells with rucaparib alone
# [29] = at 0.00488 µM, OCI-P5x cells, without rucaparib
# [30] = at 0.0195 µM, OCI-C5x cells, with rucaparib 10 µM, 100% = cells with rucaparib alone
# [31] = at 0.0195 µM, OCI-C5x cells, without rucaparib
# [32] = at 0.0195 µM, OCI-P5x cells, with rucaparib 20 µM, 100% = cells with rucaparib alone
# [33] = at 0.0195 µM, OCI-P5x cells, without rucaparib
# [34] = at 0.0781 µM, OCI-C5x cells, with rucaparib 10 µM, 100% = cells with rucaparib alone
# [35] = at 0.0781 µM, OCI-C5x cells, without rucaparib
# [36] = at 0.0781 µM, OCI-P5x cells, with rucaparib 20 µM, 100% = cells with rucaparib alone
# [37] = at 0.0781 µM, OCI-P5x cells, without rucaparib
# [38] = at 0.313 µM, OCI-C5x cells, with rucaparib 10 µM, 100% = cells with rucaparib alone
# [39] = at 0.313 µM, OCI-C5x cells, without rucaparib
smiles,measurement,setting,value
CC[C@@]1([C@@H]2O[C@@H]([C@H]3O[C@@](O)(CO)[C@H](C)C[C@@H]3C)C[C@@H]2C)CC[C@H]([C@]2(C)CC[C@]3(C[C@H](O)[C@@H](C)[C@@H]([C@@H](C)[C@@H](OC)[C@H](C)C(=O)O)O3)O2)O1,AC50,[1],0.0574 µM (active)
same,AC50,[2],0.144 µM (active)
same,AC50,[3],0.456 µM (active)
same,AC50,[4],0.456 µM (active)
same,AC50,[5],0.288 µM (active)
COc1cc(C)c(Sc2cnc(NC(=O)c3ccc(CNC(C)C(C)C)cc3)s2)cc1C(=O)N1CCN(C(C)=O)CC1 (configuration not stated),AC50,[1],14.8 µM (active)
same,AC50,[2],18.7 µM (active)
same,AC50,[3],8.33 µM (active)
same,AC50,[4],10.5 µM (active)
same,AC50,[6],14.8 µM (active)
same,AC50,[5],16.6 µM (active)
same,IC50,[7],14.8 µM (active)
COc1ccc2c(c1)CC[C@@H]1[C@@H]2CC[C@]2(C)[C@@H](NCCCCCCN3C(=O)C=CC3=O)CC[C@@H]12,outcome,[1],inactive
same,outcome,[2],inactive
same,outcome,[3],inactive
same,outcome,[4],inactive
same,outcome,[6],inactive
same,outcome,[5],inactive
same,outcome,[7],inactive
same,fold change,[8]; [12],0.933 (inactive) and 0.926 (inactive)
same,fold change,[8]; [13],1.05 and 1.65
same,cell count,[8]; [14],5880 and 5430
same,cell count,[8]; [15],6300 and 5860
NCc1c[nH]c(=S)n1[C@H]1CCc2c(F)cc(F)cc2C1,outcome,[1],inactive
same,AC50,[2],9.35 µM (active)
same,outcome,[3],inactive
same,outcome,[4],inactive
same,outcome,[5],inactive
same,outcome,[7],inactive
CC(C)C[C@@H](N)[C@H](O)C(=O)N[C@H](C(=O)N[C@H](C(=O)N[C@@H](CC(=O)O)C(=O)O)C(C)C)C(C)C,outcome,[1],inactive
same,outcome,[2],inactive
same,outcome,[3],inactive
same,outcome,[4],inactive
same,outcome,[6],inactive
same,outcome,[5],inactive
same,outcome,[7],inactive
CN1N=C(N)c2cn([C@@H]3O[C@H](COP(=O)(O)O)[C@@H](O)[C@H]3O)c3ncnc1c23,AC50,[1],0.417 µM (active)
same,AC50,[2],0.372 µM (active)
same,AC50,[3],1.66 µM (active)
same,AC50,[4],0.105 µM (active)
same,AC50,[6],0.132 µM (active)
COc1cc2nccc(Oc3ccc(NC(=O)Nc4cc(C)on4)c(Cl)c3)c2cc1OC,AC50,[1],8.33 µM (active)
same,AC50,[2],18.7 µM (active)
same,AC50,[3],9.34 µM (active)
same,AC50,[4],5.9 µM (active)
same,AC50,[5],14.8 µM (active)
same,IC50,[7],9.34 µM (active)
same,fold change,[8]; [12],1.35 (inactive)
same,fold change,[8]; [13],0.722
same,cell count,[8]; [14],2720
same,cell count,[8]; [15],2010
same,SSMD,[9],3.28
same,cell count,[9],7170
same,plate-normalised HSF1 focus index,[9],1.19 (inactive)
same,z-score,[10]; [16],-0.36 (inactive)
same,z-score,[10]; [17],0.933
same,viability,[11]; [18],115% (inactive)
same,viability,[11]; [19],105% (inactive)
same,viability,[11]; [20],104% (inactive)
same,viability,[11]; [21],96.5% (active)
same,viability,[11]; [22],109% (inactive)
same,viability,[11]; [23],100% (active)
same,viability,[11]; [24],101% (inactive)
same,viability,[11]; [25],94.7% (active)
same,viability,[11]; [26],107% (inactive)
same,viability,[11]; [27],106% (inactive)
same,viability,[11]; [28],92.6% (active)
same,viability,[11]; [29],93.9% (active)
same,viability,[11]; [30],113% (inactive)
same,viability,[11]; [31],96.2% (active)
same,viability,[11]; [32],98.1% (active)
same,viability,[11]; [33],86.6% (active)
same,viability,[11]; [34],113% (inactive)
same,viability,[11]; [35],88.6% (active)
same,viability,[11]; [36],92.2% (active)
same,viability,[11]; [37],87.4% (active)
same,viability,[11]; [38],133% (inactive)
same,viability,[11]; [39],109% (inactive)
same,viability,"[11]; at 0.313 µM, OCI-P5x cells, with rucaparib 20 µM, 100% = cells with rucaparib alone",88.2% (active)
same,viability,"[11]; at 0.313 µM, OCI-P5x cells, without rucaparib",91.5% (active)
same,viability,"[11]; at 1.25 µM, OCI-C5x cells, with rucaparib 10 µM, 100% = cells with rucaparib alone",138% (inactive)
same,viability,"[11]; at 1.25 µM, OCI-C5x cells, without rucaparib",93.1% (active)
same,viability,"[11]; at 1.25 µM, OCI-P5x cells, with rucaparib 20 µM, 100% = cells with rucaparib alone",81.9% (active)
same,viability,"[11]; at 1.25 µM, OCI-P5x cells, without rucaparib",86.1% (active)
same,viability,"[11]; at 5 µM, OCI-C5x cells, with rucaparib 10 µM, 100% = cells with rucaparib alone",150% (inactive)
same,viability,"[11]; at 5 µM, OCI-C5x cells, without rucaparib",104% (inactive)
same,viability,"[11]; at 5 µM, OCI-P5x cells, with rucaparib 20 µM, 100% = cells with rucaparib alone",70.8% (active)
same,viability,"[11]; at 5 µM, OCI-P5x cells, without rucaparib",82.8% (active)
COc1ccccc1[C@H](c1cccc2ccccc12)[C@@](C)(C#N)C(=O)N1CCC(c2cccc(C(F)(F)F)c2)CC1,outcome,[1],inactive
same,AC50,[2],3.32 µM (active)
same,outcome,[3],inactive
same,outcome,[4],inactive
same,outcome,[6],inactive
same,outcome,[5],inactive
same,outcome,[7],inactive
Cc1ncc(-c2ccnc(Nc3ccc(S(C)(=O)=O)cc3)n2)n1C(C)C,AC50,[1],5.25 µM (active)
same,AC50,[2],2.35 µM (active)
same,AC50,[3],3.72 µM (active)
same,AC50,[4],4.68 µM (active)
same,AC50,[5],4.68 µM (active)
same,IC50,[7],2.95 µM (active)
same,fold change,[8]; [12],0.998 (inactive)
same,fold change,[8]; [13],1.12
same,cell count,[8]; [14],1780
same,cell count,[8]; [15],1790
same,z-score,[10]; [16],1.7 (inactive)
same,z-score,[10]; [17],-2.84
COc1ccc(-c2ccc3c(N4CCOC[C@@H]4C)nc(N4CCOC[C@@H]4C)nc3n2)cc1CO,AC50,[1],0.209 µM (active)
same,AC50,[2],0.00935 µM (active)
same,AC50,[3],0.661 µM (active)
same,AC50,[4],0.105 µM (active)
same,AC50,[5],0.059 µM (active)
same,SSMD,[9],-0.138
same,cell count,[9],7120
same,plate-normalised HSF1 focus index,[9],0.995 (inactive)
same,viability,[11]; [18],112% (inactive)
same,viability,[11]; [19],106% (inactive)
same,viability,[11]; [20],87.2% (active)
same,viability,[11]; [21],93% (active)
same,viability,[11]; [22],122% (inactive)
same,viability,[11]; [23],105% (inactive)
same,viability,[11]; [24],94.9% (active)
same,viability,[11]; [25],92.8% (active)
same,viability,[11]; [26],124% (inactive)
same,viability,[11]; [27],119% (inactive)
same,viability,[11]; [28],90.3% (active)
same,viability,[11]; [29],91% (active)
same,viability,[11]; [30],116% (inactive)
same,viability,[11]; [31],106% (inactive)
same,viability,[11]; [32],72.9% (active)
same,viability,[11]; [33],62.8% (active)
same,viability,[11]; [34],71.2% (active)
same,viability,[11]; [35],55.7% (active)
same,viability,[11]; [36],43.6% (active)
same,viability,[11]; [37],24.2% (active)
same,viability,[11]; [38],47.2% (active)
same,viability,[11]; [39],48.1% (active)
